A word on the AC50: it is the midpoint of the concentration-response curve, whichever way the signal moves.

We go through 1 compound from PubChem BioAssay (EPA / NIEHS).

Results filed as inconclusive are left out. Active and inactive are the calls of the source. How the source made its calls, unless noted: active means hit-call score of the fitted dose curve at least 0.9, where 1 is the maximum; inactive means score below 0.9.

A short description of assay [1]: CCTE_Shafer_MEA_dev_per_network_spike_spike_percent: CCTE's Neural Network Formation Assay for Percent of Spikes in a Network Spike, Shafer Lab (AID 2284054). A digest of the protocol: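 Primary rat cortical neurons on 16-electrode MEA wells (PEI-coated, laminin at plating), exposed from day 0 with renewal at DIV 5 and 9; spikes within 0.05 s of network-spike peaks over total spikes, AUC across days 5, 7, 9, 12.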

The nature of assay [2]: CCTE_Shafer_MEA_dev_LDH: CCTE's Lactate Dehydrogenase Assay for Cytotoxicity in the Neural Network Formation Assay, Shafer Lab (AID 2284068; active means hit-call score of the fitted dose curve at least 0.9, where 1 is the maximum;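 further: exposure for twelve days from plating with re-dosing on DIV 5 and 9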). An outline of the steps: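 Primary rat cortical neurons were cultured on PEI-coated MEA plates and exposed from plating through day 12, with compound renewed at medium changes on DIV 5 and 9. LDH activity was read spectrophotometrically; loss of signal versus DMSO indicates reduced viability.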

The nature of assay [3]: CCTE_Shafer_MEA_dev_AB: CCTE's Alamar Blue Assay for Cytotoxicity in the Neural Network Formation Assay, Shafer Lab (AID 2284083; active means hit-call score of the fitted dose curve at least 0.9, where 1 is the maximum;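 further: resazurin reduction fluorescence as viability of cultured neurons; twelve days of exposure from plating with re-dosing on DIV 5 and 9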). An outline of the steps:
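Resazurin fluorescence, relative to DMSO, gauges viability after twelve days of exposure that began at plating of rat cortical neurons (1.5 x 10^5 cells/well, 48-well MEA); treatment renewed with full medium exchange on DIV 5 and 9.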

Assay [4] can be described thus: CCTE_Shafer_MEA_dev_mutual_information_norm: CCTE's Neural Network Formation Assay for Mutual Information Normalization, Shafer Lab (AID 2284091).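 Further: mutual information between electrodes summarised as area under curve across four recording days; potency is for a decrease in mutual information relative to DMSO.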 A digest of the protocol:
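Rat cortical cultures, 48-well MEA, continuous exposure DIV 0–12 with full media/compound change DIV 5 and 9. Readout: inter-electrode mutual information, AxIS adaptive spike detection; AUC across DIV 5/7/9/12 recordings; DMSO baseline, negative fitting direction.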

The nature of assay [5]: CCTE_Shafer_MEA_dev_correlation_coefficient_mean: CCTE's Neural Network Formation Assay for Mean Correlation Coefficient, Shafer Lab (AID 2284093).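 Further: well mean pairwise spike train correlation integrated as AUC over recording days 5 to 12; potency fitted for loss of correlation relative to DMSO vehicle wells.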 A digest of the protocol: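 Primary rat cortical neurons on PEI-coated 48-well MEA plates (16 electrodes/well) were exposed from plating day 0 through DIV12, with compound renewed at DIV5 and 9. Pairwise spike correlations were averaged per well; trapezoidal AUC across DIV5, 7, 9, 12.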

Assay [6] is described as follows: CCTE_Mundy_HCI_Cortical_Synap_Neur_Matur_NeuriteSpotCountPerNeuriteLength: CCTE's Synaptogenesis and Neurite Maturation Assay in rat cortical cells for Neurite Spot Count per Neurite Length, Mundy Lab (AID 2284210). An outline of the steps: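 Rat primary cortical cultures, glia arrested with AraC at DIV 5, were dosed with media change at DIV 7 and fixed at DIV 12. Synaptophysin puncta per MAP2-labelled neurite length were quantified by high-content imaging versus DMSO.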

Assay [7] in a line: CCTE_Mundy_HCI_Cortical_NOG_NeuriteCount: CCTE's Neurite Outgrowth Assay in rat cortical cells for Neurite Count, Mundy Lab (AID 2284212).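 Further: cells fixed about two days after chemical exposure began.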 A digest of the protocol:
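Neurite number per cell from high-content imaging of betaIII-tubulin immunostaining, with Hoechst nuclear counterstain.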

Assay [8] can be described thus: CCTE_Mundy_HCI_Cortical_NOG_NeuriteLength: CCTE's Neurite Outgrowth Assay in rat cortical cells for Neurite Length, Mundy Lab (AID 2284213).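 Further: neurites imaged about 48 to 50 h after chemical exposure began.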 An outline of the steps:
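Neurite length was read by high-content imaging of βIII-tubulin-labelled neurites in rat primary cortical cultures. Activity was fitted relative to DMSO.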

Assay [9] can be described thus: CCTE_Mundy_HCI_Cortical_Synap_Neur_Matur_NeuriteSpotCountPerNeuron: CCTE's Synaptogenesis and Neurite Maturation Assay in rat cortical cells for Neurite Spot Count per Neuron Count, Mundy Lab (AID 2284215). A digest of the protocol:
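Developing rat cortical neurons, with glia suppressed by AraC, are exposed to chemicals from DIV 7 to DIV 12. Automated fluorescence imaging of MAP2-labelled neurites and synaptophysin puncta yields a count per neuron, normalised against DMSO wells.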

A short description of assay [10]: CCTE_Mundy_HCI_Cortical_Synap_Neur_Matur_SynapseCount: CCTE's Synaptogenesis and Neurite Maturation Assay in rat cortical cells for Synapse Count, Mundy Lab (AID 2284218). A digest of the protocol:
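Rat primary cortical cultures, AraC at DIV 5, chemical dosing DIV 7 to DIV 12 (288.33 h). Fixed cells stained for MAP2, synaptophysin and Hoechst; synapses per neuron counted by high-content imaging, loss of signal versus DMSO.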

Assay [11] is described as follows: CCTE_Mundy_HCI_hN2_NOG_NeuriteCount: CCTE's Neurite Outgrowth Assay in human hN2 cells for Neurite Count, Mundy Lab (AID 2284219; active means hit-call score of the fitted dose curve at least 0.9, where 1 is the maximum). An outline of the steps: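 In this morphology assay, hNP1-derived neurons received test chemical 2 h post-plating and were fixed two days later in warm paraformaldehyde/sucrose containing Hoechst 33342. Neurites, labelled by rabbit anti-βIII-tubulin (1:800) and Alexa Fluor-488 (1:500), were counted automatically.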

The nature of assay [12]: CCTE_Mundy_HCI_hN2_NOG_NeuriteLength: CCTE's Neurite Outgrowth Assay in human hN2 cells for Neurite Length, Mundy Lab (AID 2284220; active means hit-call score of the fitted dose curve at least 0.9, where 1 is the maximum). An outline of the steps: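 Using βIII-tubulin immunofluorescence and Hoechst nuclear counterstain, this component quantifies neurite length in hNP1-derived neurons.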
The nature of assay [13]: CCTE_Mundy_HCI_hN2_NOG_NeuronCount: CCTE's Neurite Outgrowth Assay in human hN2 cells for Neuron Count, Mundy Lab (AID 2284221; active means hit-call score of the fitted dose curve at least 0.9, where 1 is the maximum). A digest of the protocol:
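Read-out is the number of betaIII-tubulin-positive neurons imaged by automated high-content analysis, with DMSO as negative control.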

Assay [14] is described as follows: CCTE_Mundy_HCI_Cortical_Synap_Neur_Matur_NeuriteCount: CCTE's Synaptogenesis and Neurite Maturation Assay in rat cortical cells for Neurite Count, Mundy Lab (AID 2284222).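 Further: exposure from day 7 to day 12 in vitro with readout at day 12.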 A digest of the protocol:
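Rat cortical neurons, 96-well; AraC DIV 5; chemical + media change DIV 7; end DIV 12. Fix PFA/Hoechst, anti-MAP2 + anti-synaptophysin IF. HCI neurite count vs DMSO baseline.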

The nature of assay [15]: CCTE_Mundy_HCI_Cortical_Synap_Neur_Matur_CellBodySpotCount: CCTE's Synaptogenesis and Neurite Maturation Assay in rat cortical cells for Cell Body Spot Count, Mundy Lab (AID 2284223). An outline of the steps: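 Chemicals were applied to AraC-treated rat primary cortical cells at DIV 7 and measured at DIV 12. Fixed cells were labelled for MAP2, synaptophysin and nuclei, and high-content imaging gave cell body synaptophysin spot counts per neuron relative to DMSO.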

Assay [16] can be described thus: CCTE_Mundy_HCI_hNP1_Pro_ResponderAvgInten: CCTE's Proliferation Assay in human neuroprogenitor cells, Mundy Lab (AID 2284224; active means hit-call score of the fitted dose curve at least 0.9, where 1 is the maximum). An outline of the steps:
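Human neuroprogenitors (hNP1, WA09 lineage) receive test chemical after 40 to 44 hours of attachment. A four-hour BrdU pulse begins twenty hours later, followed by fixation and high content imaging; signal is referenced to DMSO controls.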

A short description of assay [17]: CCTE_Mundy_HCI_hNP1_Casp3_7: CCTE's Caspase-Glo 3/7 Assay in human neuroprogenitor cells for Apoptosis, Mundy Lab (AID 2284240). An outline of the steps: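 Neuroepithelial-lineage stem cells from WA09 embryonic cells were treated with chemicals after 40–44 h of culture. Twenty-four hours later, caspase-3/7 activation was detected luminescently after a 30 min room-temperature reagent step, with DMSO as baseline.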

Assay [18] can be described thus: CCTE_Mundy_HCI_hNP1_CellTiter: CCTE's Cell Titer-Glo 2 Assay in human neuroprogenitor cells for Viability, Mundy Lab (AID 2284241; active means hit-call score of the fitted dose curve at least 0.9, where 1 is the maximum;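 further: a hit is a drop in ATP luminescence versus DMSO meaning reduced viability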). A digest of the protocol: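 Measures ATP content in human neural progenitors derived from WA09 embryonic cells. Read-out at 26.5 hours after dosing, with DMSO serving as the negative control and baseline.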
(Cellular ATP, detected with luciferase, serves as a proxy for viable cell number.)

Assay [19] in a line: CCTE_Mundy_HCI_Cortical_Synap_Neur_Matur_NeuronCount: CCTE's Synaptogenesis and Neurite Maturation Assay in rat cortical cells for Neuron Count, Mundy Lab (AID 2284242; active means hit-call score of the fitted dose curve at least 0.9, where 1 is the maximum;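 further: hits reduce neuron count versus DMSO baseline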). An outline of the steps:
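Rat primary cortical cells, AraC added at DIV 5, dosed with media change from DIV 7 to DIV 12. Fixed, Hoechst-stained and immunolabelled for MAP2 and synaptophysin; neuron number counted by high-content imaging, loss fitted versus DMSO.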

In the case of `CCC[CH2][Sn]([CH2]CCC)([CH2]CCC)[O][Sn]([CH2]CCC)([CH2]CCC)[CH2]CCC`, the AC50 in assay [1] was 77 nM (active); in [2], 32.8 nM (active); in assay [3] it was 45.5 nM (active); in assay [4], 34.5 nM (active); in [5] it was 33.5 nM (active); in [7] it was 27.8 nM (active). The AC50 was 22.1 nM (active) in [8]; 22.6 nM (active) in assay [9]; 22 nM (active) in assay [10]; 47.8 nM (active) in [11]; 43.6 nM (active) in assay [12]; 31.9 nM (active) in [13]. Further, the AC50 in [15] is 31.1 nM (active); in assay [16] it was 125 nM (active); in assay [17] it was 115 nM (active); in assay [18] it was 57.2 nM (active); in [19] it was 10.8 nM (active). The call in assay [6] and in [14] was inactive.
